Screening data deposited in PubChem BioAssay by several laboratories.
OPRM1-OPRD1 inv: inverse agonists of MOR-DOR heterodimerization, primary screen, cell-based, luminescence; cell-based MOR-DOR heterodimer luminescence, inverse agonism; inhibition, % at 9.3 µM; actives 0.21% (n = 340,000); Mu-type opioid receptor (Homo sapiens) + Delta-type opioid receptor (Homo sapiens), …; in the data active means inhibition above about 22%, passing the limit was not always enough;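 further: 0% = cells with DMSO and 100% = wells without cells with DMSO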
Target sequence (P35372 whole entry, looked up): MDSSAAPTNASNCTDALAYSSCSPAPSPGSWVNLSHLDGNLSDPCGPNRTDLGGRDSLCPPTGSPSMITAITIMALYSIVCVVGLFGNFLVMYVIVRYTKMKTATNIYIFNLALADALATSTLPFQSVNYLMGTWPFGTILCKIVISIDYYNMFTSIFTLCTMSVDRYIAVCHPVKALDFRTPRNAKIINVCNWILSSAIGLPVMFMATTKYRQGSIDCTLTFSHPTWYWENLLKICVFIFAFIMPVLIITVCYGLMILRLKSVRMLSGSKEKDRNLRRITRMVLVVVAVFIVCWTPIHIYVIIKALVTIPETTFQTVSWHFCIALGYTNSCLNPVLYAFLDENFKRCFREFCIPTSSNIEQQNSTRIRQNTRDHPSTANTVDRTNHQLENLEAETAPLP
Target sequence (P41143 whole entry, looked up): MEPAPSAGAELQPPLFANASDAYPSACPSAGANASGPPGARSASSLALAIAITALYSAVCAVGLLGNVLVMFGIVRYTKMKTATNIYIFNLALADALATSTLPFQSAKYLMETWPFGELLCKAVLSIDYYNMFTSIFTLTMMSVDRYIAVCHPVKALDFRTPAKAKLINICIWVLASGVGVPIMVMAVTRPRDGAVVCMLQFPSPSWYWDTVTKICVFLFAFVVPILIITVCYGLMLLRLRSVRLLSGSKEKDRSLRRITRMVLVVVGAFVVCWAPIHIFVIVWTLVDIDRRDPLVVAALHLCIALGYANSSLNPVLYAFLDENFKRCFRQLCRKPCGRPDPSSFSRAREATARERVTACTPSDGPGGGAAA
HTR5A inv ctr: HTR5A inverse agonists in luminescence cell assay, primary screen, counter-screen for OPRM1-OPRD1 heterodimer inverse agonist project, full-deck HTS | actives 0.083% (n = 340,000) | HTR5A cell line, inverse agonism | 5-hydroxytryptamine receptor 5A (Homo sapiens), P47898 | inhibition, % at 9.3 µM; in the data active means inhibition mostly above about 23%, no sharp cut-off; inactive means mostly below about 18%;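 further: 0% = cells with DMSO and 100% = no-cell wells with DMSO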
beta cell repl: inducers of MIN6 beta-cell proliferation, primary screen, ATP luminescence, uHTS. AID 2380, 2010. actives 0.29% (n = 330,000). proliferation, % at 10 µM. MIN6 cells proliferation, ATPlite luminescence, 48 h; cells starved in 0.2% serum; 100% = growth in 10% serum;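 active means compounds whose signal lies at least 3.5 SD above the mean of all wells on their plate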;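 further: 0% = DMSO-treated cells in low-serum medium and 100% = 10% serum control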
OPRM1-OPRD1 ag: agonists of OPRM1-OPRD1 heterodimerization, primary screen, cell-based, luminescence; AID 504326, 2011; activation, % at 9.3 µM; cells; actives 0.3% (n = 340,000); in the data active means activation above about 18%;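 further: 0% = vehicle-treated cells and 100% = reference agonist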
V-ATPase pHluor: regulators of yeast V-ATPase proton pumping, primary screen, pHLuorin cytosolic pH fluorescence | S. cerevisiae | response, % at 10 µM | actives 0.37% (n = 350,000); in the data active means response mostly above about 7.3%, no sharp cut-off; inactive means mostly below about 5.4%; further: actives read high
HTR5A ag ctr: HTR5A agonists in luminescence cell assay, primary screen, counter-screen for OPRM1-OPRD1 heterodimer agonist project, full-deck HTS | actives 0.61% (n = 340,000) | cell-based | activation, % at 9.3 µM | AID 504692, 2011 | 5-hydroxytryptamine receptor 5A (Homo sapiens), P47898; in the data active means activation mostly above about 9.5%, no sharp cut-off; inactive means mostly below about 7.6%;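 further: 0% = cells with vehicle only and 100% = reference agonist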
Starred values were filed as active, the others as inactive; x = no result shown. Compounds with a hit are over-represented: about 1.7% of the library has one in this group of screens.

SMILES	OPRM1-OPRD1 inv	HTR5A inv ctr	beta cell repl	OPRM1-OPRD1 ag	V-ATPase pHluor	HTR5A ag ctr
CCOc1cc(C(=O)N/N=C/c2ccsc2)cc(OCC)c1OCC	12	1	0	-2	-2	14*
CCOC(=O)Nc1sc(C)c(C)c1C(=O)OCC	-35	-7	0	7	2	13*
CCOC(=O)c1c(NC(=O)Nc2ccccc2)sc(C)c1C	-7	-17	0	1	3	8
CCCOC(=O)c1ccc(NC(=O)/C=C/c2cccs2)cc1	-26	13	0	5	-1	11*
CC(=O)c1ccc(NC(=O)N2CCCC(C(=O)c3ccc4c(c3)OCO4)C2)cc1 (stereo not drawn)	-11	-29	-1	2	-1	11*
COc1ccccc1NC(=O)CSc1nncn1N	10	-2	-1	-2	7	13*
Cc1nnc(SCc2nc3ccccc3s2)n1N	6	-2	-1	-1	1	1
CCOC(=O)c1sc(NC(=O)c2ccc(S(=O)(=O)N(CC)CC)cc2)nc1C	6	-7	1	-1	-4	-1
Cc1cc(C)n(CCNc2nc3nonc3nc2N2CCCCC2)n1	9	-4	3	-2	4	1
NC(=S)N/N=C/c1ccc(-c2cc(Cl)c(Cl)cc2Cl)o1	-27	-30	-5	5	2	12*
CC(C)(C)c1cc(/C=C2\NC(=O)NC2=O)cc(C(C)(C)C)c1O	-7	-2	-4	1	2	1
CC1=CC(=O)C(C(C)=Nc2ccccc2Cl)C(=O)O1 (stereo not drawn)	8	-24	-4	-2	2	2
CCN(CC(=O)NCc1cccs1)C(=O)c1cc(S(=O)(=O)NCc2ccccc2)ccc1C	12	11	0	-2	5	-4
CC(C)N(C(=O)CSc1nc2ccccc2n1Cc1ccccc1)C(C)C	4	-23	-2	-1	0	10.0*
CCOC(=O)c1csc(NC(=O)c2ccc(S(=O)(=O)N(CC)CC)cc2)n1	-6	-26	-1	1	-1	12*
CC1CC(C)(C)NC(=S)N1CCC(=O)NCc1ccc(F)cc1 (stereo not drawn)	-4	-10	0	1	-1	6
COc1cccc(/C=C2\C(=O)N(c3cccc(C)c3)C(=O)c3ccccc32)c1	-3	-9	-6	1	1	2
CCCNc1[nH]c(=O)n(C)c(=O)c1N=O	2	6	-2	0	-8	9.6*
C[C@H](O)C#Cc1cnc2c(c1)C(=O)N([C@H](C)CO)C[C@@H](C)[C@@H](CN(C)Cc1ccc(-c3ccccc3)cc1)O2	x	x	x	x	-1	x
Cc1ccc(C)c(N(C)C(=O)c2cc3c(=O)[nH]c4ccc(C)cc4c3s2)c1	-27	-5	-4	5	2	4
Cc1ccc(-n2nnnc2SCC(=O)NC2CCS(=O)(=O)C2)c(C)c1 (stereo not drawn)	1	0	-1	0	-2	0
Cc1cc(Br)ccc1NC(=O)CNC(=O)Cc1ccc(S(=O)(=O)N2CCOCC2)s1	5	16	-1	-1	-3	-6
CCOc1ccccc1NC(=S)Nn1cnnc1	7	20	-5	-1	4	-1
CCN(CC)c1ccc(N=C2C(=O)Nc3ccccc32)cc1	24	10	-6	-5	-1	-3
COC(=O)c1ccc(N2CCN(C)CC2)c(NC(=O)COc2cccc(C)c2)c1	-9	-14	1	1	-3	5
SMILES	OPRM1-OPRD1 inv	HTR5A inv ctr	beta cell repl	OPRM1-OPRD1 ag	V-ATPase pHluor	HTR5A ag ctr
O=C(COC(=O)/C=C/c1ccccc1Cl)NCCc1ccc(Cl)cc1Cl	-29	15	0	4	-1	0
CC(C)(C)c1cc(NC(=O)Nc2ccccc2)no1	-29	-44	-1	6	1	11*
CC(C)(C)C(=O)OCc1nc(-c2ccc(C(F)(F)F)cc2)cs1	-3	21	-2	1	21*	-3
CCOc1ccc(NC(=O)C2CCN(S(=O)(=O)c3ccc4c(c3)NC(=O)C(C)S4)CC2)cc1 (stereo not drawn)	2	-10	-4	0	-1	10*
Cc1ccc(S(=O)(=O)NCC(=O)OCC(=O)NC2CCCCC2)cc1	12	1	-1	-3	-3	0
Cn1c2ccccc2c(=O)c2c(=O)n(C3CCCCC3)c(-c3ccco3)nc21	21	-48	-3	-4	0	13*
Cn1c(=O)oc2cc(S(=O)(=O)Nc3ccc(Cl)cc3)ccc21	18	-23	-2	-4	4	-2
CN(C)c1ccc(C(=O)NC2(N3CCC3=O)CCCC2)cc1	3	-39	0	0	3	5
COc1ccccc1OCCNC(=O)CCNC(=O)c1ccccc1OC	14	11	3	-4	-2	3
Nc1ccc(N(CCO)CCO)cc1	-17	-34	2	4	-1	12*
O=C(CN1C(=O)N/C(=C\c2ccccc2OCc2ccc(C(=O)O)cc2)C1=O)Nc1ccccc1F	-4	-33	-2	0	-5	11
COc1ccc(NC(=O)C2CCN(S(=O)(=O)c3ccc4c(c3)NC(=O)C(C)S4)CC2)cc1 (stereo not drawn)	13	13	-4	-2	2	4
COc1ccc(CNC(=O)c2cccc(NC3=NC4CS(=O)(=O)CC4S3)c2)cc1 (stereo not drawn)	11	5	1	-2	19*	5
CC(C)(C)c1cc(/C=N/O)cc(C(C)(C)C)c1O	-23	-29	0.0*	5	3	-2
CCOC(=O)c1c(SCCN2CCCC2)n(-c2ccccc2)c(=S)n(-c2ccccc2)c1=O	58*	14	x	-12	6	-4
COC(=O)c1ccccc1NC(=O)Nc1cc(C(C)(C)C)on1	6	-4	-5	-1	-3	1
O=C1Nc2ccccc2C1=Nc1ccc(Cl)cc1	64*	14	x	-14	2	-4
O=C1Nc2ccccc2C1=Nc1ccc(Br)cc1	55*	21	3	-11	0	-5
CCOc1ccc(OCCC(=O)OCC(=O)N2CCN(c3ccc(OC)cc3)CC2)cc1	14	-3	-3	-3	4	1
O=C(CSc1nc2ccc(NC(=O)CSc3nnnn3Cc3ccccc3)cc2s1)Nc1ccccc1	-23	-32	-1	4	-1	14*
CC1CCCN(C(=O)C2CCN(S(=O)(=O)c3ccccc3)CC2)C1 (stereo not drawn)	14	-17	-4	-3	-2	4
